According to PubChem BioAssay (NCATS):
Records with an inconclusive call do not appear. The source made the active and inactive calls. Unless noted, calls follow the shape of the dose curve; as a rule, active = well fitted curve in either direction with a large enough effect (not every such curve was filed as active); inconclusive = small, poorly fitted or top-dose-only effect, or another doubt; inactive = flat fitted curve, though single readings scatter.

How the values were obtained:
[1] = AP1 Signaling Pathway (AID 357); settings: ME-180 AP-1-bla reporter, EGF-induced, beta-lactamase ratio, 5 h; at 17.2 µM (top of the series) unless noted; also: % is scaled to controls: 0 for no effect and ±100 for the full control effect
Outline: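 AP-1-bla ME-180 cells with beta-lactamase reporter under AP-1 response element, stimulated with EC50 EGF; compounds titrated, 5 hours at 37 degrees Celsius. CCF4 read at 460/530 nm ratio; positive and negative modulators judged by AC50.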

[2] = NFAT Signaling Pathway (AID 444); settings: Jurkat NFAT-bla M1, carbachol, beta-lactamase ratio, 5 h; at 17.2 µM (top of the series) unless noted;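 also: carbachol stimulus at about its EC50 of 1 µM final; % is scaled to controls: 0 for no effect and ±100 for the full control effect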
Outline: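 Jurkat cells with NFAT-driven β-lactamase reporter and co-expressed M1 receptor, stimulated with carbachol (final 1 uM, ~EC50), compound titration, 5 h at 37 °C. CCF4 loaded 1 h at RT; 460/530 nm ratio gave %activity and AC50.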

[3] = Stat Signaling Pathway (AID 446); settings: ME-180 SIE beta-lactamase reporter, IL-6 stimulated, 5 h; at 17.2 µM (top of the series) unless noted;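 also: ME-180 cervical cancer cells given 40 pM IL-6 alongside compound; SIE-controlled beta-lactamase reporter measured as 460/530 nm FRET emission ratio; % is scaled to controls: 0 for no effect and ±100 for the full control effect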
Outline: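 Compound effects on IL-6-induced STAT reporter activity were measured in ME-180 cells. After overnight culture, cells were co-treated with 40 pM IL-6 for 5 hrs before beta-lactamase substrate loading at room temperature.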

[4] = biological target: Glucocorticoid receptor (Homo sapiens) (UniProt P04150); assay: GR-GFP Redistribution (AID 450;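 active = compounds whose dose series gives a full or clear partial fitted curve of increased nuclear translocation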; also: potency is read from the fitted curve at half-maximal effect)
[5] = qHTS Assay for Identification of Small Molecule Agonists for Hypoxia Response Element Signaling Pathway (AID 914; active = well fitted activation curve with a large enough effect in the signal ratio, with a control signal flat, not every such curve was filed as active; the % refers to the signal ratio; also: % of control where 0% means no effect); settings: ME-180 (cervical carcinoma) HRE-bla reporter, beta-lactamase ratio, CoCl2, 17 h; activation: stronger effect = higher value
Outline: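 HRE-bla ME-180 cells with beta-lactamase reporter under hypoxia response element, compounds with EC50 CoCl2 for 17 hours at 37 C. CCF4 substrate, 460nm/530nm emission ratio gave %Activity; AC50 from titration series.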

[6] = biological target: Mitogen-activated protein kinase 10 (Mus musculus) (UniProt Q61831); assay: JNK3 AlphaScreen Assay (AID 530);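 also: kinase came from lysate of stimulated human HepG2 cells; signal reports phosphorylation of biotinylated GST-cJun 1-79 at Ser73 with 10 µM ATP; % is scaled to controls: 0 for no effect and ±100 for the full control effect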
Outline: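 Activity was read by AlphaScreen after JNK3-containing HepG2 lysate (cytokine pre-activated) phosphorylated biotinylated GST-cJun with 10 uM ATP at room temperature. Phospho-Ser73 cJun antibody with Protein-A acceptor beads provided detection.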

[7] = biological target: 3',5'-cyclic-AMP phosphodiesterase 4B (Homo sapiens) (UniProt Q07343); assay: qHTS Assay for Inhibitors of PDE-IV (AID 607; active = well fitted activation curve with a large enough effect in the main read-out, with a control signal flat, not every such curve was filed as active; also: % of control where 0% means no effect)
Outline: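 ACTOne HEK293 cells carry a modified cAMP-gated CNG channel and express endogenous PDE4; plated 1000 cells/well, compounds up to 22.9 uM final. Membrane-potential dye fluorescence (ex 535/em 590) was read; parental cells received 10 uM forskolin + 100 uM RO 20-1724.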

[8] = biological target: ATP-dependent 6-phosphofructokinase (Trypanosoma brucei brucei) (UniProt O15648); assay: qHTS Assay to Find Inhibitors of T. brucei phosphofructokinase: hit validation (AID 492961; active = well fitted curve in the direction sought with a large enough effect; an effect the other way counts as inactive or inconclusive)
Outline: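 Compounds titrated; %activity normalized to 0x and 1x enzyme controls, curve-fitted. Readout: ADP-Glo luminescence after 45 min room-temperature reaction of 1.25 nM PFK, 0.1 mM ATP, 0.5 mM F6P, pH 8.0.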

[9] = biological target: Ubiquitin carboxyl-terminal hydrolase 1 (Homo sapiens) (UniProt O94782); assay: Inhibitors of USP1/UAF1: Pilot qHTS (AID 504865; active = well fitted curve in the direction sought with a large enough effect; an effect the other way counts as inactive or inconclusive;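 also: rhodamine fluorescence freed from ubiquitin-rhodamine substrate followed over time; top concentration of the series differs between compounds; % is scaled to controls: 0 for no effect and ±100 for the full control effect; nearly all actives have a fitted effect of over 35% in size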)
Outline: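 USP1/UAF1 complex at 1 nM preincubated 15 min at room temperature with compound, then Ub-Rho substrate added at 150 nM final. Fluorescence (480/540 nm) read kinetically in 50 mM HEPES pH 7.8, 0.5 mM EDTA, 1 mM TCEP, 0.1 mg/ml BSA, 0.01% Tween-20.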

[10] = biological target: Luciferin 4-monooxygenase (Photinus pyralis) (UniProt P08659); assay: Biochemical firefly luciferase enzyme assay for NPC (AID 624030; active = well fitted curve in the direction sought with a large enough effect; an effect the other way counts as inactive or inconclusive;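 also: purified P. pyralis luciferase at 10 nM with luciferin and ATP substrate; 0% = DMSO and -100% = full luciferase inhibition by PTC124 control; nearly all actives have a fitted effect of over 70% in size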)
Outline: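 Purified P. pyralis luciferase at 10 nM in 50 mM Tris Acetate (final), luminescence read within 5 minutes of enzyme addition to compounds. Activity normalised to PTC124 versus DMSO; concentration-response curves classed by r2, magnitude and activity.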

[11] = S16 Schwann cell viability assay (CellTiter-Glo assay) (AID 624031; active = well fitted curve in the direction sought with a large enough effect; an effect the other way counts as inactive or inconclusive;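 also: cellular ATP luminescence as a viability measure; plate controls were DMSO-treated cells for no effect and cell-free wells for full effect; nearly all actives have a fitted effect of over 70% in size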)
Outline: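 Native S16 rat Schwann cells, 500-750 cells/well in DMEM with 10% FBS, dosed with compound after overnight culture and incubated 24h at 37 degree Celsius/5% CO2. Viability by CellTiter-Glo luminescence; % activity normalized to no-cell wells and DMSO-treated cells.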

[12] = S16 Schwann cell PMP22 intronic element firefly luciferase assay (AID 624032; active = well fitted curve in the direction sought with a large enough effect; an effect the other way counts as inactive or inconclusive;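 also: plate controls were DMSO for no effect and PTC124 positive control mean for full effect; nearly all actives have a fitted effect of over 30% in size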)
Outline: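 Rat S16 Schwann cells stably carrying firefly luciferase driven by a PMP22 intronic element, in 10% FBS, treated 24 h at 37 C. ONE-Glo luminescence normalized to PTC124 control and DMSO (0%); curves classed by r2, magnitude and activity.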

[13] = S16 Schwann cell PMP22 intronic element beta-lactamase assay (AID 624044; calls by dose curve;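 also: 0% = DMSO and -100% = potassium clavulanate positive control; nearly all actives have a fitted effect of over 15% in size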); settings: S16 rat Schwann cells, PMP22 element beta-lactamase FRET, 24 h; ratio activity, negative = inhibition: at 38.3 µM (top of the series)
Outline: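 Beta-lactamase reporter under a PMP22 intronic regulatory element in stable S16 rat Schwann cells; 24 h compound exposure. 460 nm blue signal normalized between DMSO (0%) and potassium clavulanate, with 535 nm FRET tracking viability; curves classed by r2 and response.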

ATS189 = assay: qHTS profiling for inhibitors of Plasmodium falciparum proliferation (AID 504749; active = well fitted curve in the direction sought with a large enough effect; an effect the other way counts as inactive or inconclusive; also: nearly all actives have a fitted effect of over 60% in size; also: potency is read from the fitted curve at half-maximal effect;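 as to activity, negative = inhibition: 0% = DMSO vehicle and full inhibition = artemisinin control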); settings: P. falciparum in erythrocytes, SYBR Green DNA, 72 h; series mostly up to 28.7 µM
Outline: (§1)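 Each compound contacts P. falciparum-infected red blood cells for 72 h at 37 C; lysis buffer (Tris, EDTA, saponin, Triton X, SYBR Green I) is added and fluorescence measured next morning; values normalized to controls.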

CP262 = assay: as above; settings: P. falciparum in erythrocytes, SYBR Green DNA, 72 h; series mostly up to 28.7 µM
Outline: as §1

CP297 = assay: as above; settings: P. falciparum in erythrocytes, SYBR Green DNA, 72 h; series mostly up to 28.7 µM
Outline: as §1

CP335 = assay: as above; settings: P. falciparum in erythrocytes, SYBR Green DNA, 72 h; series mostly up to 28.7 µM
Outline: as §1

Dd2 = assay: as above; settings: P. falciparum in erythrocytes, SYBR Green DNA, 72 h; series mostly up to 28.7 µM
Outline: as §1

TAB109 = assay: as above; settings: P. falciparum in erythrocytes, SYBR Green DNA, 72 h; series mostly up to 28.7 µM
Outline: as §1

W2 = assay: as above; settings: P. falciparum in erythrocytes, SYBR Green DNA, 72 h; series mostly up to 28.7 µM
Outline: as §1

Sequence of Glucocorticoid receptor (Homo sapiens) (P04150 whole entry, looked up): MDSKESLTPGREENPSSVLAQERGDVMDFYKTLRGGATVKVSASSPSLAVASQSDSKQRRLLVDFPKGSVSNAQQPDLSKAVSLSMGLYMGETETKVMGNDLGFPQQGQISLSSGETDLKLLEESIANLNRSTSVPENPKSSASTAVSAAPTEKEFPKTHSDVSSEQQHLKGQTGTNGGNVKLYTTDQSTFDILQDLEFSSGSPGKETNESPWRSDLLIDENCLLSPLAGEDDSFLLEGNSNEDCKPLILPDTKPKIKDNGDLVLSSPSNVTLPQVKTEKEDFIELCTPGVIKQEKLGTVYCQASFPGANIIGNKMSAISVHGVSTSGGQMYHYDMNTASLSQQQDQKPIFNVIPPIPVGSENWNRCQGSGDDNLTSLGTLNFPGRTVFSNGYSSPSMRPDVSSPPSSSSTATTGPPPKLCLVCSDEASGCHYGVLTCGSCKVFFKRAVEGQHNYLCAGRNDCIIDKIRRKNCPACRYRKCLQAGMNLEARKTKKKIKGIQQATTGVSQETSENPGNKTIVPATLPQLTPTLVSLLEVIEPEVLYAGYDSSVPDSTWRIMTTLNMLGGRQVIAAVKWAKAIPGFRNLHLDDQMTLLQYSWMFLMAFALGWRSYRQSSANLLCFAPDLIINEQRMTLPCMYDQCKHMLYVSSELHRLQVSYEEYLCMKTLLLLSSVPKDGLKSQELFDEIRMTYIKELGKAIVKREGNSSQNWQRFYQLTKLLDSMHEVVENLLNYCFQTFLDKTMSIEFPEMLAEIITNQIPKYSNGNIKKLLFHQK
Sequence of Ubiquitin carboxyl-terminal hydrolase 1 (Homo sapiens) (O94782 whole entry, looked up): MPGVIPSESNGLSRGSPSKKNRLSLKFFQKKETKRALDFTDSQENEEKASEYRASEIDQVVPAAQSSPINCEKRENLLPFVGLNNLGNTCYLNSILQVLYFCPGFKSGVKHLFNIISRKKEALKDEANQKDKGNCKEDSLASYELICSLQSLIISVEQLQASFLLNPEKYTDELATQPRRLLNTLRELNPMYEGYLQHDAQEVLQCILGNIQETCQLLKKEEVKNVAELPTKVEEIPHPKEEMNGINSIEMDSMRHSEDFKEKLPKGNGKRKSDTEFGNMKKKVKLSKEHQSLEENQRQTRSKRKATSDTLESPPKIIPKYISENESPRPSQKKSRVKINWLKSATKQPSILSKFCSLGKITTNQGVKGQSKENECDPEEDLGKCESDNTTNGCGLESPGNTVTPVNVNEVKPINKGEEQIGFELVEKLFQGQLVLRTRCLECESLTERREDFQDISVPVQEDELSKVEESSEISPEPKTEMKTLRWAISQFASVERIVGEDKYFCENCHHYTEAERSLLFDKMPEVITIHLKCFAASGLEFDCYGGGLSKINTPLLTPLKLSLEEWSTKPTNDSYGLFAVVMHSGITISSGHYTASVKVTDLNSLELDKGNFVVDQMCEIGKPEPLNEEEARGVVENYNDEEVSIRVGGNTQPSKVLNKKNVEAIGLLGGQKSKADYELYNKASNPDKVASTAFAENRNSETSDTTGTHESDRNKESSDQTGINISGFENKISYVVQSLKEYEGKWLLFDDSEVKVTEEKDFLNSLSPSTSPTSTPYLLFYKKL
Sequence of Luciferin 4-monooxygenase (Photinus pyralis) (P08659 whole entry, looked up): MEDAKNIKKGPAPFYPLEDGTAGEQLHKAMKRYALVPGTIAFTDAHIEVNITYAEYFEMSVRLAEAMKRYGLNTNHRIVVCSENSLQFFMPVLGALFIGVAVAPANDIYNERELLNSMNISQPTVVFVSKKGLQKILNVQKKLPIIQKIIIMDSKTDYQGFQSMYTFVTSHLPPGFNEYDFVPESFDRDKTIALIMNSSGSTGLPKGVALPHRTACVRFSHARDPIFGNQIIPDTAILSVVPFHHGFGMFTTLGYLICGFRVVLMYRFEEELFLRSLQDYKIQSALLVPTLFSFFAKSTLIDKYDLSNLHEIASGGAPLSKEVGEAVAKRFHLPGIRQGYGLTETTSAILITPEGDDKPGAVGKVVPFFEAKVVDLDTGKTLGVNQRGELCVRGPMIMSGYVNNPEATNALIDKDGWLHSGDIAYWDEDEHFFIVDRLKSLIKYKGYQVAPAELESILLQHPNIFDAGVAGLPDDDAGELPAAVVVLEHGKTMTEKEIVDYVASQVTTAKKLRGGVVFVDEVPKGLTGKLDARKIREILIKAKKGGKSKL
Sequence of 3',5'-cyclic-AMP phosphodiesterase 4B (Homo sapiens) (Q07343 whole entry, looked up): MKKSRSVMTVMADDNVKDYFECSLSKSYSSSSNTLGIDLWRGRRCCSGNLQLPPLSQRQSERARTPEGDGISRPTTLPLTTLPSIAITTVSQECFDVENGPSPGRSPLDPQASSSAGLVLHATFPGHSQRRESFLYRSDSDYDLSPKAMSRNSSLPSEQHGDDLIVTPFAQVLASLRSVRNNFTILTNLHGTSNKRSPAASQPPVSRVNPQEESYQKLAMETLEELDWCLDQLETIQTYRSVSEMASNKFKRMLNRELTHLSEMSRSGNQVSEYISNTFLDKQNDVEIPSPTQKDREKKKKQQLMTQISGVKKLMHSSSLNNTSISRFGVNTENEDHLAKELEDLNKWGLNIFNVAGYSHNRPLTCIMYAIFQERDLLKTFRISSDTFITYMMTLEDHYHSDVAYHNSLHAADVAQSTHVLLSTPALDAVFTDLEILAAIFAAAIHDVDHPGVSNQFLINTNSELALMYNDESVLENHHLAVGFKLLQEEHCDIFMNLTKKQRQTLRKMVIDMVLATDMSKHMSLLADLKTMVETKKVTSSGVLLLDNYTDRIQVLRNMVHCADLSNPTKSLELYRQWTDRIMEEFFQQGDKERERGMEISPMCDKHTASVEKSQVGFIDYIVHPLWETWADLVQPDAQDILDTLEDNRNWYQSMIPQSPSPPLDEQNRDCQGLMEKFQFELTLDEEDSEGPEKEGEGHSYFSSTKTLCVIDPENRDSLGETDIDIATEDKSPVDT
Sequence of ATP-dependent 6-phosphofructokinase (Trypanosoma brucei brucei) (O15648 whole entry, looked up): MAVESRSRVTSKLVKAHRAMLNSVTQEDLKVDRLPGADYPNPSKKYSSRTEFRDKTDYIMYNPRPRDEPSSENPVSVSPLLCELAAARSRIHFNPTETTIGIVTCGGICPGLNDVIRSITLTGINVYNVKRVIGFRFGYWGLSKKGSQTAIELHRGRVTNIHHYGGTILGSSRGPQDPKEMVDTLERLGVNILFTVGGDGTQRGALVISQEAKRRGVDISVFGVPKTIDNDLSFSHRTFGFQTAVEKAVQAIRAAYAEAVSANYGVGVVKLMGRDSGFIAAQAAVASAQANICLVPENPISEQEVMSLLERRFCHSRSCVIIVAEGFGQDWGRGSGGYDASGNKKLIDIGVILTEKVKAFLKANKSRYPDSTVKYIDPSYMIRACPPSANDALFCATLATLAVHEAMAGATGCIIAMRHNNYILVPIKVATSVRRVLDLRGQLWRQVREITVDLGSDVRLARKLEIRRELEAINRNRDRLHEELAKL

CN(C=C1C(=O)CC(C)(C)CC1=O)CCN1CCNCC1
inactive: activity change, negative = inhibition [1] 19.5% | activity change, negative = inhibition [2] -19.2% | activity, negative = inhibition [3] 4.61% | Potency [4] > 20.6 µM | activation [5] -4.98%

Cc1cccc(OCc2nc(C)cc(=O)[nH]2)c1
inactive: activity change, negative = inhibition [1] 9.24% | activity change, negative = inhibition [2] -0.73% | Potency [4] > 20.6 µM

CCC[C@H]1C[C@H](C(=O)N[C@@H]([C@H]2O[C@@H](SC)[C@@H](O)[C@@H](O)[C@@H]2O)[C@H](C)Cl)N(C)C1
inactive: activity change, negative = inhibition [1] -4.04% | activity change, negative = inhibition [2] 0.269% | activity, negative = inhibition [3] 1.36% | Potency [6] | Potency [7] | Potency [8] | Potency [9] | Potency [10] | Potency [11] | Potency [12] | Potency [13] | Potency (ATS189)
active: Potency (CP262) 0.0151 µM | Potency (CP297) 0.0601 µM | Potency (CP335) 0.0601 µM | Potency (Dd2) 0.0447 µM | Potency (TAB109) 0.0316 µM | Potency (W2) 0.0426 µM

CCOC(=O)CSc1nc(N2CCOCC2)c2c(c1C#N)CC(C)(C)N(C)C2
inactive: activity change, negative = inhibition [1] -8.24% | activity change, negative = inhibition [2] -17.7% | Potency [4] > 20.6 µM

Cc1cccc(N2CC(=O)N(c3cccc(C)c3)CC2=O)c1
inactive: activity change, negative = inhibition [1] 5.22% | activity change, negative = inhibition [2] 5.99% | activity, negative = inhibition [3] 0.983% | Potency [4] > 20.6 µM | activation [5] 1.3%

O=C(c1ccc(=O)oc1)N1CCN(C(c2ccccc2)c2ccccc2)CC1
inactive: activity change, negative = inhibition [1] 26.4% | activity, negative = inhibition [3] -15.5% | Potency [4] > 20.6 µM | activation [5] 9.9%
active: activity change, negative = inhibition [2] -101%

O=C(NCc1cccnc1)c1ccc(=O)oc1
inactive: activity change, negative = inhibition [1] 10.5% | activity change, negative = inhibition [2] -0.473% | activity, negative = inhibition [3] 0.949% | Potency [4] > 20.6 µM | activation [5] 10.6%

COC(=O)c1ccc(C(=O)OC)c(NC(=O)c2cc3ccccc3o2)c1
inactive: activity change, negative = inhibition [1] -4.57% | activity change, negative = inhibition [2] 3.55% | activity, negative = inhibition [3] 8.58% | Potency [4] > 20.6 µM | activation [5] -0.252%
